# Inconclusive results are not listed. A call without a number means that no potency is given here. Active and inactive are the calls of the source. Unless noted, the call rests on the fitted dose curve; in most records, active means well fitted curve in the direction sought with a large enough effect in the repeat runs; inconclusive means weak or mixed curves; inactive means no such curve, though single readings can be large; an effect the other way counts as inactive or inconclusive.
# Key:
# [1] = molecular target: Retinoic acid receptor RXR-alpha (Homo sapiens) (UniProt P19793); test: qHTS assay to identify small molecule agonists of the RXR signaling pathway (AID 1159527; calls by dose curve; further: nearly all actives have a fitted effect of over 35% in size; further: potency means the concentration at half of the fitted maximal effect)
# Outline: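 Reporter activation is measured as beta-lactamase activity via FRET substrate cleavage (emission 460/530 nm) in HEK 293T cells expressing an RXR-alpha-driven bla construct, following 16 hr compound exposure at 37 C.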
# [2] = qHTS assay to identify small molecule agonists of the RXR signaling pathway - cell viability counter screen (AID 1159529); further: series mostly up to about 77 µM; nearly all actives have a fitted effect of over 50% in size
# Outline: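 Tox21 10K compounds were tested for cytotoxicity against GeneBLAzer RXR-alpha HEK 293T cells grown in 2% charcoal-stripped FBS. Exposure lasted 16 hr at 37 C, 5% CO2; viability read by CellTiter-Glo luminescence.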
# [3] = qHTS assay to identify small molecule antagonists of the retinoid acid receptor (RAR) signaling pathway - cell viability counter screen (AID 1159551); further: nearly all actives have a fitted effect of over 35% in size
# Outline: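 Viability of C3RL4 cells is quantified from ATP by luminescence after 6 h treatment at 37 C with compounds and 1 uM retinol.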
# [4] = qHTS assay to identify small molecule antagonists of the retinoic acid receptor (RAR) signaling pathway (AID 1159552; further: nearly all actives have a fitted effect of over 50% in size)
# Outline: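 Overnight-plated C3RL4 reporter cells get compound, then retinol to 1 uM final; plates sit 6 hr at 37 C, 5% CO2. A luciferase reagent is added and light output recorded after 30 min at room temperature.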
# [5] = qHTS assay to identify small molecule antagonists of the estrogen related receptor (ERR) signaling pathway from Tox21 library - cell viability counter screen (AID 1224834); further: nearly all actives have a fitted effect of over 30% in size
# Outline: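 In this quantitative HTS format, ERR cells receive compounds in DMSO and are incubated for 17.5 h at 37 C. Live-cell protease activity is then detected with CellTiter-Fluor.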
# [6] = molecular target: Luciferin 4-monooxygenase (Photinus pyralis) (UniProt P08659); test: qHTS assay to identify small molecule inhibitors of firefly luciferase (AID 1224835); further: series mostly up to about 120 µM; nearly all actives have a fitted effect of over 25% in size
# Outline: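 Biochemical qHTS: compounds run as interplate titrations against purified firefly enzyme, with D-luciferin and ATP each at its KM concentration. Light output recorded by CCD imaging.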
# [7] = qHTS assay to identify small molecule agonists of the constitutive androstane receptor (CAR) signaling pathway - cell viability counter screen (AID 1224836); further: series mostly up to about 92 µM; nearly all actives have a fitted effect of over 45% in size
# Outline: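 Fluorescence from CellTiter-Fluor indicates live cells after 23 h exposure. The human hepatoma line expresses hCAR and a CYP2B6-2.2kb reporter. Incubation medium contains 0.75 uM PK11195 (final).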
# [8] = qHTS assay to identify small molecule antagonists of the constitutive androstane receptor (CAR) signaling pathway - cell viability counter screen (AID 1224837); further: series mostly up to about 92 µM; nearly all actives have a fitted effect of over 45% in size
# Outline: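 In quantitative HTS format, compounds at 15 concentrations were applied to HepG2 cells double-transfected with hCAR and CYP2B6-2.2kb under 50 nM CITCO stimulation; live-cell protease activity was read after 23 hr via CellTiter-Fluor.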
# [9] = molecular target: Nuclear receptor subfamily 1 group I member 3 (Homo sapiens) (UniProt Q14994); test: qHTS assay to identify small molecule antagonists of the constitutive androstane receptor (CAR) signaling pathway (AID 1224838); further: nearly all actives have a fitted effect of over 40% in size
# Outline: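 CITCO-stimulated (50 nM final) HepG2 cells stably transfected with hCAR and CYP2B6-2.2kb luciferase were exposed to compounds at 15 concentrations for 24 h at 37 C/5% CO2. A luciferase reagent was added and luminescence recorded after 30 min.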
# [10] = molecular target: Nuclear receptor subfamily 1 group I member 3 (Homo sapiens) (UniProt Q14994); test: qHTS assay to identify small molecule agonists of the constitutive androstane receptor (CAR) signaling pathway (AID 1224839); further: nearly all actives have a fitted effect of over 15% in size; further: potency means the concentration at half of the fitted maximal effect
# Outline: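 Stable hCAR/CYP2B6-2.2kb HepG2 line in DMEM with 10% FBS; compounds (15 concentrations) and 0.75 uM PK11195 final, 24 h at 37 C/5% CO2, then ONE-Glo luminescence after 30 min.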
# [11] = qHTS assay to identify small molecule antagonists of the estrogen related receptor signaling pathway with the pleiotropic PPARgamma coactivator (PGC) from Tox21 10K library (AID 1224841; call rule not given here; further: series mostly up to about 92 µM; actives are mostly falling curves and most rising ones were filed inactive; nearly all actives have a fitted effect of over 50% in size)
# Outline: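 In the PGC/ERR line, DMSO solutions of test chemicals are pin-delivered to 2,000 cells/well six hours after dispensing. Following eighteen hours' incubation, One-Glo reagent is added and luminescence recorded.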
# [12] = qHTS assay to identify small molecule agonists of the estrogen related receptor signaling pathway with the pleiotropic PPARgamma coactivator (PGC) from Tox21 10K library (AID 1224842); further: nearly all actives have a fitted effect of over 15% in size
# Outline: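 PGC/ERR reporter cell line, 2,000 cells per well, incubated 6 h at 37 C before 23 nL compound in DMSO was added. After 18 h at 37 C, One-Glo luminescence read following 30 min at room temperature.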
# [13] = molecular target: Thyrotropin receptor (Homo sapiens) (UniProt P16473); test: qHTS assay to identify small molecule agonists of the thyroid stimulating hormone receptor (TSHR) signaling pathway (AID 1224843; calls by dose curve; further: nearly all actives have a fitted effect of over 45% in size)
# Outline: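 Agonist-mode screen: TSHR HEK293 cells received test chemicals for half an hour at room temperature, then HTRF cAMP detection reagents for one hour prior to fluorescence measurement. Each chemical ran as a 15-concentration series, triplicated.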
# [14] = qHTS assay to identify small molecule antagonists of the estrogen related receptor signaling pathway with the pleiotropic PPARgamma coactivator (PGC) from Tox21 10K library - cell viability counter screen (AID 1224840; active means well fitted cell-killing curve with a large enough effect in the repeat runs, not every such curve was filed as active; further: nearly all actives have a fitted effect of over 40% in size)
# Outline: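 Viability counter screen, PGC/ERR cells: 17.5 h compound exposure at 37 C, CellTiter-Fluor fluorescence endpoint.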
# [15] = qHTS assay to identify small molecule agonists of the retinoic acid receptor (RAR) signaling pathway (AID 1159553)
# Outline: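 Compounds dissolved in DMSO were pinned onto C3RL4 cells seeded the previous day, and plates were held 6 hr at 37 C. RARE-driven luciferase output was then read by luminescence.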
# Chain of Luciferin 4-monooxygenase (Photinus pyralis) (P08659 whole entry, looked up): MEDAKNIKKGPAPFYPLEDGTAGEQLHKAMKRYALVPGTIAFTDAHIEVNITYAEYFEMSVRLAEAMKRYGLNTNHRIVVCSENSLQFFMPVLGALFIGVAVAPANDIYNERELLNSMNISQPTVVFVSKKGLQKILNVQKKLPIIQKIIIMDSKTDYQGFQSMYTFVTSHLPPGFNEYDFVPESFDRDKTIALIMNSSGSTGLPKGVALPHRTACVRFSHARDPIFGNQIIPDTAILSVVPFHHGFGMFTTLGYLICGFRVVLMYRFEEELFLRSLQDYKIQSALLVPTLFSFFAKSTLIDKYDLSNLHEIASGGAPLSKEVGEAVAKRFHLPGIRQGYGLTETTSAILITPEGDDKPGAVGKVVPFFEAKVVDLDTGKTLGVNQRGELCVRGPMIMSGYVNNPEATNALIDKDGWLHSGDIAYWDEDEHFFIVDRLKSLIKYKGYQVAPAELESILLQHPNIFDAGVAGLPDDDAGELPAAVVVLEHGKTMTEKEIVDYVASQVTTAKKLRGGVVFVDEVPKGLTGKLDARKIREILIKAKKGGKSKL
# Chain of Thyrotropin receptor (Homo sapiens) (P16473 whole entry, looked up): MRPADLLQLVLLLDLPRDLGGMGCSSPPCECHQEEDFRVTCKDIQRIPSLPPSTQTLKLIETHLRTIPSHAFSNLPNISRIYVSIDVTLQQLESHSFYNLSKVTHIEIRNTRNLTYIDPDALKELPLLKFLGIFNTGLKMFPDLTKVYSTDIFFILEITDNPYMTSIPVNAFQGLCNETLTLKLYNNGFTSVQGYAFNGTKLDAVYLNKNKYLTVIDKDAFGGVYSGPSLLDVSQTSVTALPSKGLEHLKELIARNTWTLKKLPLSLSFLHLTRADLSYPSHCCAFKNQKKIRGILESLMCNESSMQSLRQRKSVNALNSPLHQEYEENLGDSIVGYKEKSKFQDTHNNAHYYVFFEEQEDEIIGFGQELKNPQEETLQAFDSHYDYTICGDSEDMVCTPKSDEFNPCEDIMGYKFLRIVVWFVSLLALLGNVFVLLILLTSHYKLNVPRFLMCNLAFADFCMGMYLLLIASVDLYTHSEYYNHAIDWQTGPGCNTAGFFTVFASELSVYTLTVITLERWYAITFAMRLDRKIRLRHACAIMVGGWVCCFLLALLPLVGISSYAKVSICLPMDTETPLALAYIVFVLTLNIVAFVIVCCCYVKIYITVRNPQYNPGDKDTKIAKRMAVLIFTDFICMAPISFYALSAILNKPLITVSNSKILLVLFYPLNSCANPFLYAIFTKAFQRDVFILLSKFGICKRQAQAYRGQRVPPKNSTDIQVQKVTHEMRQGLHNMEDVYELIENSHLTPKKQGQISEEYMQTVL
# Chain of Retinoic acid receptor RXR-alpha (Homo sapiens) (P19793 whole entry, looked up): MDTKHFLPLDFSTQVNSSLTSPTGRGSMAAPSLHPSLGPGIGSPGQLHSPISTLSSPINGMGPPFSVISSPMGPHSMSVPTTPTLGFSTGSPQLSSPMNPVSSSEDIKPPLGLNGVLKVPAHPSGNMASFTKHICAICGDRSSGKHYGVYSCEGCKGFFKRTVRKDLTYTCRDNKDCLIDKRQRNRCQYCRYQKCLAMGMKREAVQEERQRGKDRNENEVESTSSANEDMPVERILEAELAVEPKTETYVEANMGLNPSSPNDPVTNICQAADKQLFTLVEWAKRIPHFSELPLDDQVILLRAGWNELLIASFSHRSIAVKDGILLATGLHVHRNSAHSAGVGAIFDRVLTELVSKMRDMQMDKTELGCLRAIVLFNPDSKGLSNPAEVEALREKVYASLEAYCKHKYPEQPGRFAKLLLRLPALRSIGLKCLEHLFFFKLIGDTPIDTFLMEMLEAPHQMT
# Chain of Nuclear receptor subfamily 1 group I member 3 (Homo sapiens) (Q14994 whole entry, looked up): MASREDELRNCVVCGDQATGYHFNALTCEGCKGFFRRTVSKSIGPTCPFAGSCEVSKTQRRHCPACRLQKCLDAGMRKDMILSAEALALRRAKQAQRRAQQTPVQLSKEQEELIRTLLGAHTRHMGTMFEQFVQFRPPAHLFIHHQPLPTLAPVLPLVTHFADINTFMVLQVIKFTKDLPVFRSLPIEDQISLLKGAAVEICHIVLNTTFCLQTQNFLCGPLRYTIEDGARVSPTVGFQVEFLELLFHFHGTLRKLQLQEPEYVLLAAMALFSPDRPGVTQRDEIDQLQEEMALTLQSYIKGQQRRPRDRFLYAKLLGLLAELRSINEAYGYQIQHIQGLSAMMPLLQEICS
Compound,Potency [1],Potency [2],Potency [3],Potency [4],Potency [5],Potency [6],Potency [7],Potency [8],Potency [9],Potency [10],Potency [11],outcome [12],Potency [13],Potency [14],Potency [15]
Cc1cc(C)nc(Nc2ccccc2)n1,inactive,inactive,inactive,inactive,inactive,inactive,inactive,inactive,inactive,61.1 µM (active),inactive,inactive,inactive,–,–
N#CCCC#N,inactive,inactive,inactive,–,inactive,inactive,inactive,inactive,–,–,–,–,–,inactive,–
CC(C)COP(=O)(OCC(C)C)OCC(C)C,inactive,inactive,inactive,–,inactive,inactive,inactive,inactive,–,–,inactive,–,–,inactive,–
Nc1ccccc1Cl,inactive,inactive,inactive,–,inactive,inactive,inactive,inactive,inactive,–,–,–,–,inactive,–
CN/C(=N\[N+](=O)[O-])NCC1CCOC1 (stereo not drawn),inactive,inactive,inactive,–,inactive,–,inactive,inactive,inactive,inactive,–,–,inactive,–,–
CCCCCCI,inactive,inactive,inactive,–,inactive,–,inactive,inactive,inactive,inactive,–,–,–,inactive,–
CN(C)CCc1ccc(O)cc1,inactive,inactive,inactive,–,–,inactive,inactive,inactive,–,inactive,inactive,–,inactive,–,–
ClCCOCOCCCl,inactive,–,inactive,inactive,inactive,inactive,inactive,inactive,inactive,–,inactive,inactive,inactive,inactive,inactive
O=C(O)C(Br)CBr (stereo not drawn),9.94 µM (active),inactive,inactive,–,–,inactive,inactive,inactive,–,–,–,–,inactive,inactive,–
CC(CC(C#N)(c1ccccc1)c1ccccc1)N(C)C (stereo not drawn),inactive,inactive,inactive,–,–,inactive,–,inactive,inactive,27.2 µM (active),–,–,inactive,inactive,–
CC1(C(=O)Nc2ccc(O)c(Cl)c2Cl)CCCCC1,inactive,inactive,inactive,–,–,inactive,inactive,–,–,inactive,–,–,–,inactive,–
Cc1cc(C)c(C(=O)P(=O)(C(=O)c2c(C)cc(C)cc2C)c2ccccc2)c(C)c1,inactive,–,inactive,inactive,inactive,inactive,inactive,–,inactive,–,inactive,inactive,inactive,inactive,inactive
c1ccc(N2CCNCC2)cc1,inactive,inactive,inactive,–,inactive,inactive,inactive,–,inactive,inactive,–,–,inactive,–,–
Cc1coc2c1CCC(C)C2 (stereo not drawn),inactive,inactive,inactive,–,inactive,inactive,inactive,–,inactive,–,–,–,inactive,–,–
CNC(=O)Oc1c(C(C)(C)C)cc(C)cc1C(C)(C)C,inactive,–,inactive,inactive,inactive,inactive,inactive,inactive,inactive,–,–,–,inactive,–,inactive
C[C@]12CC[C@H]3[C@@H](CC=C4C[C@@H](O)CC[C@@]43C)[C@@H]1CC[C@@H]2O,inactive,–,inactive,inactive,inactive,–,inactive,–,–,–,–,–,–,inactive,inactive
CCS(=O)(=O)C(C)(C)S(=O)(=O)CC,inactive,inactive,inactive,–,inactive,inactive,inactive,–,inactive,–,inactive,–,–,–,–
CCOP(=O)(N=C1SCCS1)OCC,inactive,inactive,inactive,–,inactive,inactive,inactive,–,inactive,inactive,–,–,inactive,inactive,–
Clc1cccc(N2CCNCC2)c1,inactive,–,inactive,inactive,inactive,inactive,inactive,inactive,inactive,inactive,–,–,inactive,inactive,inactive
COc1cc(OC)nc(NC(=O)NS(=O)(=O)c2ncccc2OCC(F)(F)F)n1,inactive,inactive,inactive,–,–,inactive,inactive,inactive,inactive,inactive,inactive,inactive,–,–,–
Cc1cnc[nH]1,inactive,–,inactive,inactive,inactive,inactive,inactive,–,–,–,–,–,inactive,–,inactive
CC(C=O)Cc1ccc2c(c1)OCO2 (stereo not drawn),inactive,–,inactive,inactive,inactive,inactive,inactive,–,inactive,inactive,–,–,inactive,inactive,inactive
Cc1nnc2n1-c1sc(CCC(=O)N3CCOCC3)cc1C(c1ccccc1Cl)=NC2,inactive,–,inactive,inactive,inactive,inactive,inactive,–,–,inactive,inactive,inactive,inactive,inactive,inactive
O=NN1CCCCC1,inactive,inactive,inactive,–,inactive,inactive,inactive,–,inactive,inactive,–,–,inactive,inactive,–
CCOC(=O)C(c1c(O)c2ccccc2oc1=O)c1c(O)c2ccccc2oc1=O,inactive,inactive,inactive,–,inactive,–,inactive,inactive,–,inactive,–,–,inactive,inactive,–
CCc1cc2c(s1)-n1c(C)nnc1CN=C2c1ccccc1Cl,inactive,inactive,inactive,–,–,inactive,inactive,inactive,–,–,inactive,inactive,–,inactive,–
COC(=O)C(c1ccccc1)C1CCCCN1 (stereo not drawn),inactive,inactive,inactive,–,–,inactive,inactive,inactive,inactive,inactive,–,–,inactive,inactive,–

# From PubChem BioAssay (Tox21)
